Hits are enriched below; roughly 9.9% of the tested compounds scored in any of these assays.
Tau ThT inhib = tau fibrillization inhibition (ThT binding). recombinant tau K18 P301L, heparin-induced fibrillization, ThT fluorescence. actives 2.1% (n = 270,000). AID 1460. Potency, µM (top dose mostly 57.4 µM), for the others: top-dose activity, negative = inhibition, most hits filed as inhibitors. P10636; active = well fitted curve in the direction sought with a large enough effect; inconclusive = small, poorly fitted or top-dose-only effect, or another doubt; inactive = no such curve, though single readings can be large; an effect the other way counts as inactive or inconclusive; also: nearly all actives have a fitted effect of over 55% in size
Target sequence (P10636 561-689 P618L limits assumed): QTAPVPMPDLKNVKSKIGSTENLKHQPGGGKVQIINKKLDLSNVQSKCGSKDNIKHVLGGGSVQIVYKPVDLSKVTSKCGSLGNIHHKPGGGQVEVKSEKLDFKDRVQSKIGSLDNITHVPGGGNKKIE
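Using a mix of unlabeled (15 uM) and Alexa 594-labeled (0.24 uM) tau K18 P301L, heparin-triggered fibrillization over 6 hr at 37 C was scored by ThT fluorescence.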
ALDH1A1 block = ALDH1A1 (human) enzyme inhibition | Purified ALDH1A1, NADH fluorescence, propionaldehyde substrate | actives 7.3% (n = 220,000) | Potency, µM (series often up to 75.3 µM), for inactives: at the top dose activity, negative = inhibition, most hits filed as inhibitors | P00352 | AID 1030;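 also: plate controls were no enzyme wells and a reference inhibitor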
HPGD inh = HPGD (human) dehydrogenase inhibition. purified HPGD, NADH fluorescence kinetic, PGE2 substrate. Potency, µM, for the others: at the highest dose activity change, negative = inhibition, usual class: inhibitors. actives 4.3% (n = 150,000)
Target sequence (P15428 whole entry, looked up): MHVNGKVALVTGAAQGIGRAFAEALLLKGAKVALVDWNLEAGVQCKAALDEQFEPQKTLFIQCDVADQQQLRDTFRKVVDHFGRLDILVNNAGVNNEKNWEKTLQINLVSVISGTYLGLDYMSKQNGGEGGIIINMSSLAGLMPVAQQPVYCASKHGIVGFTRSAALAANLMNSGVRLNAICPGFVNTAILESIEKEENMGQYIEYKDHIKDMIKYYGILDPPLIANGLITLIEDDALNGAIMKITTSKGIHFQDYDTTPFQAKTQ
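NADH formation kinetics: reaction with 30 uM PGE2 and 1 mM NAD+ (final), 20 nM enzyme, Tris-HCl pH 8 with Tween 20, after 15 min compound preincubation at room temperature. Fluorescence change, last versus first of five reads.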
JMJD2E inh = inhibitors of human JMJD2E histone demethylase; B2RXH2; JMJD2E catalytic domain, FDH-coupled NADH fluorescence (FDH is formaldehyde dehydrogenase); Potency, µM (doses to about 57.1 µM), for inactives: top-dose activity change, negative = inhibition, most hits filed as inhibitors; actives 1.6% (n = 230,000);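 also: 0% = wells with enzyme and -100% = buffer wells without enzyme; nearly all actives have a fitted effect of over 50% in size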
Target sequence (B2RXH2 1-337 limits assumed): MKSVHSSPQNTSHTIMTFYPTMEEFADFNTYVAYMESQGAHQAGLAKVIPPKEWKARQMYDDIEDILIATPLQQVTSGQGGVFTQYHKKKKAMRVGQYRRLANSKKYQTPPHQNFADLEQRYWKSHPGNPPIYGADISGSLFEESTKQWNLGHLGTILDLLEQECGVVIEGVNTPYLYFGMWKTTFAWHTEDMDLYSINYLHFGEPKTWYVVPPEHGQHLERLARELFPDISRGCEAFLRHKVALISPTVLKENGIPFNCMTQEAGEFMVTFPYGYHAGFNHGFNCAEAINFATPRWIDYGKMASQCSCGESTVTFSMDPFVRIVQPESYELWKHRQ
Tau fluor cs = counter-screen for tau fibril formation inhibitors | AID 1463 | Potency, µM (series often up to 57.7 µM), without a hit: at the top dose activity change, negative = decrease | actives 0.93% (n = 280,000) | tau K18 P301L (four-repeat tau fragment) Alexa594 fluorescence, heparin fibrillization; active = well fitted curve in the direction sought with a large enough effect; inconclusive = small, poorly fitted or top-dose-only effect, or another doubt; inactive = no such curve, though single readings can be large; an effect the other way counts as inactive or inconclusive; also: nearly all actives have a fitted effect of over 55% in size
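Human K18 P301L tau (15 uM unlabeled plus 0.24 uM Alexa 594-labeled, final) in 100 mM sodium acetate pH 7 was mixed with compound and 20 uM heparin and incubated 6 hr at 37 C.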
Tau FP inhib = blocks human tau fibril formation measured by polarization. P10636. K18 P301L tau heparin fibrillization, Alexa594 FP, 6 h. Potency, µM (titrated, usually from 57.7 µM), for the others: at the highest dose activity, negative = inhibition, usual class: inhibitors. actives 0.39% (n = 280,000); active = well fitted curve in the direction sought with a large enough effect; inconclusive = small, poorly fitted or top-dose-only effect, or another doubt; inactive = no such curve, though single readings can be large; an effect the other way counts as inactive or inconclusive; also: nearly all actives have a fitted effect of over 55% in size
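Compound effects on tau fibrillization are measured by Alexa 594 fluorescence polarization (ex 555, em 632 nm). K18 P301L tau is used at 15 uM with 0.24 uM labeled tracer, and 20 uM heparin induces aggregation over 6 hr at 37 C.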
* = called active by the depositor; u = inconclusive; x = no result given; [ ] = remark or other dose. Unless noted, calls follow the shape of the dose curve; as a rule, active = well fitted inhibition curve with a large enough effect (not every such curve was filed as active); inconclusive = small, poorly fitted or top-dose-only effect, or another doubt; inactive = no such curve, though single readings can be large or run the other way. Unless noted, % is scaled to controls: 0 for no effect and ±100 for the full control effect; potency is read from the fitted curve at half-maximal effect.

SMILES	Tau ThT inhib	ALDH1A1 block	HPGD inh	JMJD2E inh	Tau fluor cs	Tau FP inhib
Cc1cccc(-c2nc(SCC(=O)Nc3cccc(C(F)(F)F)c3)n3[nH]c(=O)cc3n2)c1	-14.6%	x	x	x	-25.1%	2.7%
CN(C)c1ccc(CN(C(=O)C2COc3ccccc3O2)C2CCS(=O)(=O)C2)cc1 (stereo not given)	-6.5%	4.47µM*	x	-5.2%	-8.5%	3.5%
COC(=O)c1c(N)n(-c2ccc(N3CCOCC3)cc2)c2nc3ccccc3nc12	10µM*	17.8µM*	-25.8%	17.8µM*	u	u
c1ccc2c(c1)nnn2Cc1nnc2sc(-c3ccncc3)nn12	-21.0%	u	17.8µM*	-0.2%	-7.7%	4.2%
CC1=NN(c2ccccc2)C(=O)[C@@H]1N=Nc1ccc(S(N)(=O)=O)cc1	x	12.6%[13.5 µM]	-7.5%	x	x	x
Cc1ccc(NC(=O)COc2cccc(/C=C3\SC(=S)N(CCC(=O)O)C3=O)c2)cc1Cl	12.6µM*	x	x	5.2%	-12.7%	-1.2%
COc1ccc(C(=O)NCc2cccnc2)cc1OC	7.6%	25.1µM*	-13.4%	12.4%	-1.7%	-5.8%
Cc1ccc(N=Cc2ccc[nH]2)c(O)c1	15.8µM*	u	-4.8%	u	u	u
O=C(Nc1cc(S(=O)(=O)N2CCOCC2)ccc1N1CCOCC1)c1cc2c(s1)CCC2	-11.2%	x	x	u	-21.1%	-15.6%
COCCNC(=O)CCCn1c(SCC(=O)Nc2ccc(F)cc2)nc2c(sc3ccccc32)c1=O	u	x	x	x	-1.0%	u
Clc1cc(Cl)cc(C2=NCCC(c3ccccc3)O2)c1 (stereo not given)	-12.3%	-1.5%	-10.8%	-9.3%	-15.4%	-0.8%
COc1cccc(NC(=O)/C=C/c2ccco2)c1	u	25.1µM*	x	-16.3%	-14.9%	-11.2%
O=C(CN1CCN(c2ccc(O)cc2)CC1)Nc1cc(S(=O)(=O)N2CCCCC2)ccc1Cl	u	23.8µM*	x	-10.2%	u	-1.2%
NNC(=O)c1ccc[n+](CCc2ccccc2)c1	x	0.7%[13.5 µM]	-6.9%	x	x	x
CNc1ccc(/C=C(\C#N)c2ccccn2)cc1[N+](=O)[O-]	u	-1.4%	x	0.7%	-20.5%	-15.4%
CCCC(=O)Nc1ccc(C(=O)NNC(=O)c2ccccc2Br)cc1	u	u	28.2µM*	0.5%	-9.2%	-4.9%
Cc1ccc(NC(=O)Cn2cc(S(=O)(=O)N3CCC(C)CC3)c3ccccc3c2=O)c(Br)c1	-9.6%	x	x	x	-21.8%	u
O=S(=O)(Nc1ccc(-n2cnnn2)cc1)c1ccc(F)c(F)c1F	-8.3%	x	x	-6.4%	4.6%	5.4%
N#CC1=C(SCC(N)=O)NC2=C(C(=O)c3ccccc32)C1c1ccc(Cl)cc1 (stereo not given)	14.1µM*	u	-10.2%	1.0%	u	u
Cc1cc(-c2csc(NC(=O)c3cccc(S(=O)(=O)N(C)C)c3)n2)c(C)n1-c1ccccc1	u	u	-16.3%	12.6µM*	u	-5.0%
Cc1ncc(CC(=O)n2cc(C(=O)c3cc(F)ccc3O)cn2)s1	-10.1%	7.94µM*	-15.3%	-8.3%	-6.9%	-3.9%
C[C@@H]1CN(C(=O)c2nc3ccc(Cl)cn3c2CN2CCc3sccc3C2)C[C@H](C)O1	-5.6%	-9.5%	x	u	-6.5%	-5.2%
[N-]=[N+]=CC(=O)CCCN1C(=O)c2ccccc2C1=O	5.8%	10µM*	-10.5%	-6.2%	9.5%	-4.3%
CC[n+]1c(/C=C(/C)SC)sc2ccccc21	-15.0%	u	x	-7.7%	-10.8%	-10.9%
Cc1ccc(/C=C/C(=O)Nc2ccncc2)o1	u	u	u	u	4.1%	-7.7%
SMILES	Tau ThT inhib	ALDH1A1 block	HPGD inh	JMJD2E inh	Tau fluor cs	Tau FP inhib
COc1ccc(NC(=O)c2cc(C(C)=O)n3ccccc23)cc1Cl	-12.7%	x	x	x	28.2µM*[quencher]	u
O=C(c1cccc(F)c1F)N1CCCC1	-0.2%	-2.5%	28.2µM*	-3.6%	-1.8%	-0.3%
O=C(NC(=S)NNC(=O)c1cc2ccccc2cc1O)c1ccco1	12.6µM*	u	x	17.8µM*	-28.8%	12.0%
OC(CNC1Cc2ccccc2C1)COc1ccc(Cl)cc1 (stereo not given)	x	x	x	4.7%	-3.0%	4.5%
O=C(CN1C(=O)c2ccccc2S1(=O)=O)c1ccc(O)c(O)c1	x	x	x	14.1µM*	5.4%	5.5%
Cc1ccc(-c2cccc(C3CC=CC4C3C(=O)N(Cc3ccccc3)C4c3ccc4ccccc4c3)c2)cc1 (stereo not given)	-2.7%	x	x	-9.8%	-2.3%	-4.4%
Cc1[nH]c2ccccc2c1/C=N/NC(=O)c1cccc(S(=O)(=O)Nc2cccc(C(F)(F)F)c2)c1	u	3.5%	x	u	8.91µM*[quencher]	u
CC(C)=CCC/C(C)=C/CO/N=C1/C[C@@H](O)[C@@H](O)[C@@H]2[C@@H]3C(=O)N([C@@H](C)c4ccccc4)C(=O)[C@H]3CC[C@@H]12	-11.9%[11.5 µM]	-5.5%[13.5 µM]	x	x	-8.4%[11.6 µM]	1.5%[11.6 µM]
COCC(=O)Nc1ccc(OC)c(Cl)c1	0.2%	-5.7%	x	-4.0%	8.8%	1.8%
Cc1cc(N)n(-c2ccc(S(=O)(=O)c3ccc(C(C)C)cc3)cc2)n1	0.4%	35.5µM*	x	3.8%	-24.3%	12.9%
COC(=O)C/C=C/[C@@H](C)[C@@H](/C=N/O[C@H](C)c1cn([C@@H]2COC[C@H]2O)nn1)NS(=O)(=O)c1ccc(C)cc1	-9.1%	-6.5%	-4.9%	4.3%	-5.0%	6.3%
COc1cc2c(cc1NC(=O)Nc1ccc(C)cc1)oc1ccccc12	-3.9%	3.9%	u	-27.1%	3.98µM*[quencher]	-6.5%
O=C(N/N=C/c1ccc(-c2ccccc2Cl)o1)c1ccccc1	u	u	x	u	u	-7.6%
C=CCc1cccc(/C=N/NC(=O)CNc2ccccc2)c1O	4.4%	3.6%	-15.7%	u	u	u
Oc1c(Cl)cc(Cl)cc1C=Nc1cc(C(F)(F)F)ccc1N1CCc2ccccc2C1	28.2µM*	-3.3%	x	u	-27.7%	u
O=S(=O)(c1ccc(Br)cc1)c1nc(-c2ccco2)oc1NCC1CCCO1 (stereo not given)	-12.1%	14.1µM*	x	-23.9%	-13.0%	0.5%
O=[N+]([O-])c1cccc(C(=S)N2CCCC2)c1	-2.0%	-14.0%	x	1.0%	-4.5%	-0.7%
CC(=O)N1CC(=O)N=C1SCC(=O)Nc1nc(-c2ccccc2)c(-c2ccccc2)s1	u	-13.1%	-11.4%	u	-24.8%	u
CCOc1ccc(N2C(=O)c3cccnc3C2Nc2ccc(Cl)cc2)cc1 (stereo not given)	-4.6%	-14.9%	-1.4%	3.4%	-14.9%	-3.9%
COC(=O)c1ccc(C)c(NC(=O)c2ccc(Cn3cc([N+](=O)[O-])cn3)o2)c1	1.0%	5.8%	-19.9%	0.4%	-2.9%	-2.4%
CCOC(=O)C(C)Sc1cc(CS(=O)(=O)c2ccccc2)nc(-c2ccccc2)n1 (stereo not given)	-4.0%	2.3%	-11.0%	4.2%	-19.0%	0.3%
